Source: PubChem BioAssay (National Center for Advancing Translational Sciences (NCATS))
The full list was thinned out, with hits kept by preference.
ClpP mod – qHTS Assay for Activators of ClpP; purified B. subtilis ClpP, FRET peptide cleavage, 20 min; Potency, µM (series often up to 57.5 µM), for the others: at the top dose activity change, negative = active; 1.9% of 340,000 active; active means well fitted falling curve with a large enough effect; inconclusive means small, poorly fitted or top-dose-only effect; inactive means no such curve, though single readings can be large or run the other way; further: potency means the concentration at half of the fitted maximal effect; the source files actives as falling curves though it sought activators and does not explain the sign; nearly all actives have a fitted effect of over 65% in size
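Purified B. subtilis ClpP, 10 microg/mL final in Tris/HCl pH8 with KCl, BSA, glycerol and Tween-20, cleaved an Abz/nitrotyrosine-quenched decapeptide. Fluorescence (ex 320, em 430) was read at 0 and 20 min at room temperature. Delta was normalized to 5.8 microM ADEP and DMSO/no-enzyme controls.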
N370S GC – inhibitors or activators of N370S glucocerebrosidase for Gaucher disease | P04062 | N370S GC spleen homogenate, 4MU-glucoside fluorescence | Potency, µM (top dose mostly 59.4 µM), for inactives: at the highest dose activity change, negative = inhibition, actives largely listed as inhibitors | 0.092% of 330,000 active;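 further: potency means the concentration at half of the fitted maximal effect; 0% = full enzyme activity and -100% = no enzyme basal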
GRP78 ERSR act – ER stress response induction in glioma; U87-MG GRP78 promoter luciferase reporter, 16 h; AID 602332; 0.02% of 420,000 active; Potency, µM, for the others: at the highest dose activation, usual class: activators; further: potency means the concentration at half of the fitted maximal effect; series mostly up to about 76 µM; % of control where 0% means no effect; nearly all actives have a fitted effect of over 35% in size
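ERSR induction read as luciferase luminescence (Bright-Glo, 10 min at room temperature) in stably transfected human U87-MG glioma cells exposed to compounds for 16 h, using GRP78 as sensor.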
Apoferritin bind – candidate novel general anesthetic via apoferritin binding; P02791; AID 485281; Potency, µM (doses to about 77.5 µM), for the others: top-dose activity change, negative = displacement, hits mostly inhibitors; 0.074% of 350,000 active; apoferritin/1-aminoanthracene competitive binding, fluorescence; further: potency means the concentration at half of the fitted maximal effect; on the % scale 0 is the no-effect control and ±100 the full control effect; nearly all actives have a fitted effect of over 20% in size
Target sequence (P02791 2-175 limits assumed): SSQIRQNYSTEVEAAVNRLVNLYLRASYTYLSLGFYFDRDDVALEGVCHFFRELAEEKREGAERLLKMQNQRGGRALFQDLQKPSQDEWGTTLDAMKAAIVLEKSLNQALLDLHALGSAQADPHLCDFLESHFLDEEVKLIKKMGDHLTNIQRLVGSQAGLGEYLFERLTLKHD
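Horse-spleen apoferritin (10 uM) in 50% saturated 1-aminoanthracene in PBS was incubated 10 min at room temperature with compound. Fluorescence (ex 380, em 535 nm) was normalized to free and bound 1-AMA, with concentration-response fitted by a four-parameter Hill equation.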
Integrin act MD – integrin-mediated muscular dystrophy alleviation activation | alpha7betagal myoblasts, beta-gal FDG fluorescence, 48 h | Potency, µM (top dose mostly 38.3 µM), for the others: at the highest dose activation, usual class: activators | 0.064% of 350,000 active | AID 624291;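 further: potency means the concentration at half of the fitted maximal effect; 100% = response of the positive control SU9516; nearly all actives have a fitted effect of over 60% in size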
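Alpha7betagal+/- myoblasts (passage 13) were plated 16-24 hr, then exposed to compounds (1:260 dilution of DMSO stock) for 48 hours at 37C. After MPER lysis, β-galactosidase reporter activity was read as FDG fluorescence (ex 480/em 540) after 30 minutes.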
CBFb-RUNX1 inh – blocks binding between human CBF-beta and RUNX1 | 230,000 tested, under 10 active | Potency, µM (titrated, usually from 59.8 µM), for inactives: at the highest dose activity, negative = inhibition, hits mostly inhibitors | Q01196+Q13951 | AlphaScreen CBFb-His/RUNX1-biotin binding, biochemical; further: % of control where 0% means no effect
Target sequence (Q01196 whole entry, looked up): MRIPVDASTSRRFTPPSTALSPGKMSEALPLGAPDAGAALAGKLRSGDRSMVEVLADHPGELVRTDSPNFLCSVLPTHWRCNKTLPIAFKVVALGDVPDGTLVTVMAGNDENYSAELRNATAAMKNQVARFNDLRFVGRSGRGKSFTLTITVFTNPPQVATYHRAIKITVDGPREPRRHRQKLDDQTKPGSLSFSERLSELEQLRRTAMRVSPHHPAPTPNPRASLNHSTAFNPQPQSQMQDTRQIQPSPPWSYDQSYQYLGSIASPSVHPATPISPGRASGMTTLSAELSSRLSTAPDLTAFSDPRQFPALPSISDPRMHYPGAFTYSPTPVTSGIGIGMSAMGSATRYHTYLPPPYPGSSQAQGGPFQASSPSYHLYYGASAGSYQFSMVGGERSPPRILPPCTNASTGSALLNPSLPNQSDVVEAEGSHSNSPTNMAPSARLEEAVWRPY
Target sequence (Q13951 whole entry, looked up): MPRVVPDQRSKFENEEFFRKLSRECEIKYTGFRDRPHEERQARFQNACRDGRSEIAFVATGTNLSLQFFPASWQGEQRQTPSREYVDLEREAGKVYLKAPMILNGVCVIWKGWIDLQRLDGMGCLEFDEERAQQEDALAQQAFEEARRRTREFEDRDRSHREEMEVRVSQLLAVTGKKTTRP
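CBF-beta (His) and RUNX1 (biotin), 30 nM each; 20 min preassociation; + compound, 15 min; + beads 50 ng each (Ni, streptavidin), 90 min; RT; AlphaScreen read.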
ClpP validation – inhibits B. subtilis ClpP protease, hit validation; shares compounds with ClpP mod; purified B. subtilis ClpP, FRET-FV substrate cleavage, 20 min; Potency, µM (titrated, usually from 57.5 µM), inactives show top-dose activity change, negative = inhibition, usual class: inhibitors; 40% of 470 active; AID 743245; further: potency means the concentration at half of the fitted maximal effect; on the % scale 0 is the no-effect control and ±100 the full control effect; nearly all actives have a fitted effect of over 70% in size
An asterisk follows results filed as active; ? = inconclusive; · = no result shown; [ ] = another dose, or the depositor's remark. Unless noted, the call rests on the fitted dose curve; in most records, active means well fitted curve in the direction sought with a large enough effect; inconclusive means small, poorly fitted or top-dose-only effect, or another doubt; inactive means no such curve, though single readings can be large; an effect the other way counts as inactive or inconclusive.

SMILES	ClpP mod	N370S GC	GRP78 ERSR act	Apoferritin bind	Integrin act MD	CBFb-RUNX1 inh	ClpP validation
COc1ccc(-c2nc3ccccc3s2)cc1NC(=O)c1ccc(F)cc1	88.6%	·	-3.7%	5.2%	·	·	21.7µM*
CC(C)C(NS(C)(=O)=O)c1nnc2n1CCN(Cc1ccc3cccnc3c1)CC2 (stereo not drawn)	·	·	-4.8%	·	·	·	·
O=c1[nH]c2cc(Cl)ccc2c(O)c1-c1ccc(Oc2ccccc2)cc1	·	10.0%	-5.0%	·	·	5.0%	-15.1%
COc1nc(-c2ccc(C)cc2)ccc1-c1noc(-c2ccccc2Br)n1	20.0%	·	-1.9%	1.3%	·	·	·
Cc1ccc2oc(-c3ccc(NC(=O)CC(C)C)cc3)nc2c1	8.91µM*	-2.5%	2.2%	-11.2%	7.5%	4.0%	?
Fc1ccccc1N1CCN(c2nnc(C(F)(F)F)c3nnn(Cc4ccccc4)c23)CC1	7.94µM*	·	-3.1%	-6.6%	·	·	19.3µM*
O=C(NCc1ccccc1)C(c1cccc2ccccc12)n1c(=O)c(-c2cc3ccccc3[nH]2)nc2ccccc21 (stereo not drawn)	41.5%	·	·	·	·	·	5.9%
O=C(C[n+]1ccccc1Br)c1ccc(Cl)cc1	0.4%	·	-4.2%	·	·	·	·
c1ccc2nc(-c3ccc(N4CCOCC4)cc3)ccc2c1	106.5%	1.9%	-7.1%	-2.1%	3.0%	13.3%	7.3%
CCCCCNC(=O)C(c1ccc(-c2ccccc2)cc1)n1c(=O)c(-c2cc3ccccc3[nH]2)nc2ccccc21 (stereo not drawn)	48.3%	·	·	·	·	·	14.1%
CCCOc1ccc(C(=O)Nc2ccc3oc(-c4ccc(N(C)C)cc4)nc3c2)cc1	1.26µM*	·	-1.7%	54.2%	·	·	0.6%
CC(C)(C)n1ncc2c(=O)n(Cc3c(F)cc(Cl)cc3F)cnc21	·	·	-4.8%	·	·	·	·
CCCCCn1cc2c(c1-c1ccc(Cl)cc1)c(=O)n(C)c(=O)n2C	10µM*	·	-2.0%	-9.5%	·	·	?
Cc1cccc(C)c1NC(=O)C(c1cccc2ccccc12)n1c(=O)c(-c2cc3ccccc3[nH]2)nc2ccccc21 (stereo not drawn)	53.8%	·	·	·	·	·	8.0%
CC(C)NC(=O)COC(=O)c1ccccc1OCC(=O)Nc1ccc(Br)cc1	1.1%	·	·	·	·	·	·
O=C(Nc1ccccc1Cl)c1cc2c(-c3ccccc3)nn(-c3ccccc3)c2s1	?	·	-2.3%	2.5%	·	·	19.3µM*
Cc1cc(-c2ccccc2)c2nncn2n1	7.94µM*	1.6%	-3.8%	4.7%	0.8%	-1.4%	21.7µM*
Cc1cc(C)c(C#N)c(N2CCN(c3ccccc3)CC2)n1	-15.7%	-21.3%	1.8%	-2.9%	25.7%	·	·
Cc1ccc(C(=S)N2CCN(Cc3ccccc3)CC2)cc1	·	12.8%	0.5%	-20.4%	6.2%	4.1%	·
O=C(COC(=O)c1ccccc1Cl)Nc1cccnc1Cl	-0.3%	·	-1.6%	·	11.5%	·	·
Cc1cc(C)cc(N(CC(=O)Nc2ccc(-c3nc4ccc(C)cc4s3)cc2)S(C)(=O)=O)c1	10µM*	7.4%	-0.1%	2.8%	15.6%	7.5%	19.3µM*
COc1ccc(/C=C(\C)C(=O)NO)cc1	-0.5%	·	·	·	·	·	·
Cc1ccc2oc(-c3ccc(NC(=O)c4ccc5c(c4)OCO5)cc3)nc2c1	3.16µM*	2.8%	2.1%	-4.4%	14.6%	-1.9%	12.2µM*
COCCn1cc(C(=O)N2CCCC(C)C2)c2c3ccccc3n(C)c2c1=O (stereo not drawn)	3.16µM*	19.8%	-2.1%	-10.3%	-19.9%[7.66 µM]	0.1%	15.3µM*
O=C(Nc1ccc2ccccc2c1)C(c1ccccc1)n1c(=O)c(-c2cc3ccccc3[nH]2)nc2ccccc21 (stereo not drawn)	49.9%	·	·	·	·	·	12.7%
SMILES	ClpP mod	N370S GC	GRP78 ERSR act	Apoferritin bind	Integrin act MD	CBFb-RUNX1 inh	ClpP validation
O=c1c(-c2cc3ccccc3[nH]2)nc2ccccc2n1C(CCc1ccccc1)c1nc2ccccc2[nH]1 (stereo not drawn)	32.1%	·	·	·	·	·	7.3%
OCCCNCc1cc2cc3c(cc2nc1N1CCN(c2cccc(Cl)c2)CC1)OCO3	·	·	-1.3%	·	·	·	·
CCOc1cccc(C2Nc3ccccc3-c3cc(C)nn32)c1O (stereo not drawn)	3.2%	·	3.8%	-18.5%	·	·	·
CN(C)S(=O)(=O)c1ccc(C(=O)OCC(=O)Nc2sc3c(c2C#N)CCCCC3)cc1	·	3.0%	2.8%	4.5%	-11.1%	2.1%	·
Cc1ccccc1Nc1nc(-c2ccccc2)c(C(=O)Nc2cccnc2)s1	3.8%	-8.7%	0.9%	-6.5%	22.0%	4.0%	·
O=C(NCc1ccccc1)C(c1ccc(C(F)(F)F)cc1)n1c(=O)c(-c2cc3ccccc3[nH]2)nc2ccccc21 (stereo not drawn)	28.2%	·	·	·	·	·	-4.7%
O=C(c1cccc(F)c1)N(Cc1cc2cc3c(cc2nc1N1CCOCC1)CCC3)CC1CCCO1 (stereo not drawn)	·	·	-5.6%	·	·	·	·
Cc1ccccc1C1(CC(=O)N2CC3CC4CC(C3)CC2C4)CC(=O)N(Cc2cccnc2)C1=O (stereo not drawn)	·	·	-3.3%	·	·	·	·
CCC(C)c1ccc2oc(-c3ccc(NC(=O)c4ncn[nH]4)cc3)nc2c1 (stereo not drawn)	10µM*	-0.5%	2.3%	33.4%	19.0%	?	21.7µM*
CCS(=O)(=O)c1ccc2oc(SCC(=O)NC34CC5CC(CC(C5)C3)C4)nc2c1	-3.2%	10.1%	-4.6%	?	-36.5%	-8.4%	·
Cc1cnnc2ccccc12	-0.7%	·	-3.3%	·	·	·	·
Cc1ccn2c(Nc3ccc(C(C)C)cc3)c(-c3ccsc3)nc2c1	3.98µM*	·	-1.0%	-10.9%	·	·	-15.5%
Clc1cc2nc3ccccn3c2cc1Cl	8.91µM*	10.5%	3.2%	8.2%	-21.5%	7.9%	19.3µM*
CCOC(=O)N1CCN(CC(O)COc2ccc(CC)cc2)CC1 (stereo not drawn)	0.4%	-4.7%	-1.8%	-13.9%	?	·	·
O=C(NCC1Cc2cc(F)cc(-c3cnccn3)c2O1)c1cccc(-c2ccccc2F)c1 (stereo not drawn)	·	·	-2.4%	·	·	·	·
CC(C)(C)C(=O)Nc1ccc(-c2nc3ccccc3s2)cc1	10µM*	·	-11.4%	3.1%	·	·	-0.5%
COc1cc2c(NC3CCN(C(C)C)CC3)nc(N3CCCN(C)CC3)nc2cc1OCCOCCN(C)C	4.3%	·	-6.4%	·	·	·	·
CCOc1cc(C(=O)Nc2ccc(-c3nc4cc(C)ccc4o3)cc2)cc(OCC)c1OCC	3.16µM*	·	-1.7%	-5.7%	·	·	30.6µM*
CC(=O)Nc1ccc2c(c1)nc1n2CCSC1	40.1%	1.8%	-3.9%	21.0%	1.8%	-1.2%	-0.9%
COc1cccc(C2(CC(=O)N3CCC(c4nc5ccc(F)cc5[nH]4)CC3)CC(=O)N(C)C2=O)c1 (stereo not drawn)	·	·	-5.8%	·	·	·	·
